Test results published in PubChem BioAssay (EPA / NIEHS).
Inconclusive results are not listed. Activity calls are given as the source filed them. The calls were made as follows, unless noted: active = hit-call score of the fitted dose curve at least 0.9, where 1 is the maximum; inactive = score below 0.9.

Assays:
[1] = ACEA_ER_80hr: ACEA Biosciences xCELLigence Real-Time Cell Analysis on Estrogen Receptor Agonism for Proliferation (AID 2282667; active = hit-call score of the fitted dose curve at least 0.9, where 1 is the maximum); details: T47D proliferation, impedance (xCELLigence), 80 h
How it was run: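 Estrogen-driven proliferation is captured as electrode impedance in T47D cells 80 h after compound addition. Test articles ran at 8 concentrations, 1:4 dilutions from 100 uM final, in two replicate plates.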

[2] = ATG_CRE_CIS: Attagene CIS-FACTORIAL HepG2 Assay for human cAMP Responsive Element (CRE) binding protein 3 (AID 2282926); details: HepG2 CRE cis-reporter, Attagene multiplexed mRNA; actives raise or lower the signal
How it was run: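 Transfected HepG2 were treated for 24 hours, then RNA was extracted and reporter cDNA amplified with sequence-specific primers. Labelled fragments were separated by capillary electrophoresis, and the CRE signal was fitted bidirectionally with DMSO as baseline.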

[3] = biological target: CCAAT/enhancer-binding protein beta (Homo sapiens) (UniProt P17676); test: ATG_C_EBP_CIS: Attagene CIS-FACTORIAL HepG2 Assay for human CCAAT/Enhancer Binding Protein (C/EBP) beta (AID 2282927); details: HepG2 Attagene cis-factorial transcription factor reporter; actives raise or lower the signal
Sequence of CCAAT/enhancer-binding protein beta (Homo sapiens) (P17676 whole entry, looked up): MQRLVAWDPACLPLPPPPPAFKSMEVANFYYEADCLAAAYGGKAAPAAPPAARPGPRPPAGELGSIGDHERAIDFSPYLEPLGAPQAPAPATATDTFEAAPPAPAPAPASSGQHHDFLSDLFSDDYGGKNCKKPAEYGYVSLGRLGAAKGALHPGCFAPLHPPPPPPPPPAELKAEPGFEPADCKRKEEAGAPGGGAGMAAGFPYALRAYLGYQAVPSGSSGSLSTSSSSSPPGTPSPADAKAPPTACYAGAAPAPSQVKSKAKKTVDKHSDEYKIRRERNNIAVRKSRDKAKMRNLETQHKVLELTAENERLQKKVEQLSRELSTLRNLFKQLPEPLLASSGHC
How it was run: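 RT-PCR/capillary electrophoresis fluorescence of reporter mRNA, 24 h post-dose, in HepG2 cells carrying transfected cis-promoter reporter units. Bidirectional curve fitting against DMSO baseline captures gain or loss of signal.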

[4] = ATG_CMV_CIS: Attagene CIS-FACTORIAL HepG2 Assay for human CMV (Internal Marker) (AID 2282928); details: HepG2 CMV promoter reporter, transcription factor profiling; actives raise or lower the signal;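 also: endpoint acts as a background internal control marker rather than a target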
How it was run: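 After transient transfection of HepG2 with reporter transcription units driven by cis-regulatory promoters, cells receive test chemical for 24 h. Labeled reporter amplicons, digested with HpaI, are sized and quantified by capillary electrophoresis against DMSO.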

[5] = ATG_DR4_LXR_CIS: Attagene CIS-FACTORIAL HepG2 Assay for human Liver X Receptor (LXR), DR4 submotif (AID 2282929); details: HepG2 Attagene DR4 cis-reporter, mRNA transcription; actives raise or lower the signal
How it was run: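 HepG2 cells transiently transfected with cis-promoter-driven multiplexed reporter units (DR4 element) were dosed for 24 h. Reporter mRNA was quantified by RT-PCR, fluorescent primer extension, HpaI digestion and capillary electrophoresis; bidirectional fitting versus DMSO baseline.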

[6] = biological target: Aryl hydrocarbon receptor (Homo sapiens) (UniProt P35869); test: ATG_Ahr_CIS: Attagene CIS-FACTORIAL HepG2 Assay for human Aryl Hydrocarbon Receptor (Ahr) (AID 2282930); details: HepG2 AhR cis-factorial reporter transcription; actives raise or lower the signal
Sequence of Aryl hydrocarbon receptor (Homo sapiens) (P35869 whole entry, looked up): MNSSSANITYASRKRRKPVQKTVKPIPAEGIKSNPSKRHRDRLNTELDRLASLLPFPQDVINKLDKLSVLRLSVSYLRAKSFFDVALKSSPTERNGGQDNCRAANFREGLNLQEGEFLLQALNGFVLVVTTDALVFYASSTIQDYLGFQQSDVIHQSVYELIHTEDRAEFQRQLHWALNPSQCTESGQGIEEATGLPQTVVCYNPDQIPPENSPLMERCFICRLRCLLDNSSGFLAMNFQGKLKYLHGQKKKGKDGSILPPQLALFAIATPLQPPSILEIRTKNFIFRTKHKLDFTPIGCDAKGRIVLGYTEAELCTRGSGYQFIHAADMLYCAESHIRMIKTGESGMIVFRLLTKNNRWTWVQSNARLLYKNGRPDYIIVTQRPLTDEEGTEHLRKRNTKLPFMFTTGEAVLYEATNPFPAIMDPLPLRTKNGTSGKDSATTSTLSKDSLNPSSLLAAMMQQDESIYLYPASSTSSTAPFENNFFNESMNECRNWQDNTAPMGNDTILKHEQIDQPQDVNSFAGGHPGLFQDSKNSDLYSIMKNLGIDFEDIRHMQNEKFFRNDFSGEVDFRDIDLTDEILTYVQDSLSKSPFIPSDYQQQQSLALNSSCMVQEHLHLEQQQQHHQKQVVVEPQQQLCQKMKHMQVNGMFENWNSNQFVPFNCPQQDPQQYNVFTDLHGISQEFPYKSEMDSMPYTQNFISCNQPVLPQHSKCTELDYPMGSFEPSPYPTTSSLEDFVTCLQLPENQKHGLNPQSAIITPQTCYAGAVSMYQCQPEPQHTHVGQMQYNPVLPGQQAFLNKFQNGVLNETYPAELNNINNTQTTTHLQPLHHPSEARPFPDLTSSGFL
How it was run: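 HepG2 cells transiently transfected with cis-element-driven multiplexed reporter transcription units; endogenous transcription factor activity measured as reporter mRNA 24 h after dosing. RT-PCR, 6-FAM labelling, HpaI digestion, capillary electrophoresis; bidirectional fitting versus DMSO baseline.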

[7] = ATG_AP_1_CIS: Attagene CIS-FACTORIAL HepG2 Assay for human Activator Protein 1 (AP-1) (AID 2282931); details: HepG2 Attagene cis-factorial AP-1 reporter mRNA; actives raise or lower the signal
How it was run: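 HepG2 cells transiently transfected with cis-element-driven multiplex reporter units; 24 h compound exposure. Reporter mRNA quantified by RT-PCR, FAM-labelled fragments resolved by capillary electrophoresis; bidirectional fit versus DMSO baseline.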

[8] = ATG_BRE_CIS: Attagene CIS-FACTORIAL HepG2 Assay for human Bone Morphogenetic Protein (BMP) Response Element (BRE) (AID 2282933); details: HepG2 BMP response element reporter, Attagene transcription factor profiling; actives raise or lower the signal
How it was run: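 After a 24 h chemical treatment, transiently transfected HepG2 cells were lysed for RNA; reporter transcripts were quantified by fluorescent RT-PCR and capillary electrophoresis, normalised to DMSO.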

[9] = biological target: Transcription factor E2F1 (Homo sapiens) (UniProt Q01094); test: ATG_E2F_CIS: Attagene CIS-FACTORIAL HepG2 Assay for human E2F Transcription Factor 1 (AID 2282935); details: HepG2 Attagene cis-reporter, E2F reporter RNA transcripts; actives raise or lower the signal
Sequence of Transcription factor E2F1 (Homo sapiens) (Q01094 whole entry, looked up): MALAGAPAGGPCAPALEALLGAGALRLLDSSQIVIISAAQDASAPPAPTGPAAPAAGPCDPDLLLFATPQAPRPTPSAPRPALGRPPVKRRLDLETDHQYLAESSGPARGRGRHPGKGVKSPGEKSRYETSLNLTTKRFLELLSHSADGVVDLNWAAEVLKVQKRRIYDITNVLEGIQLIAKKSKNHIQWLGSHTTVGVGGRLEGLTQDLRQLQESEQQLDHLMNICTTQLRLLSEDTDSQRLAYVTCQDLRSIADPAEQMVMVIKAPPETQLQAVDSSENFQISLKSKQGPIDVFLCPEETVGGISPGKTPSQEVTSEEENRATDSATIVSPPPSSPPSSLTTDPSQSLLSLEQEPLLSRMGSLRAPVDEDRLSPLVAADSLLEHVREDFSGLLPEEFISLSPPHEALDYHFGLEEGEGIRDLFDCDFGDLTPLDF
How it was run: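 HepG2 cells transiently transfected with multiplexed cis-element reporter units, dosed for 24 h. Reporter mRNA measured by RT-PCR, 6-FAM primer-extension labeling, HpaI digestion and capillary electrophoresis; bidirectional fit versus DMSO baseline.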

[10] = ATG_E_Box_CIS: Attagene CIS-FACTORIAL HepG2 Assay for human Enhancer Box (E-box) (AID 2282936); details: HepG2 E-box cis-reporter transcription, actives raise or lower the signal
How it was run: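 HepG2 cells transiently transfected with multiplexed cis-element reporter units sensing endogenous transcription factor activity; 24 h compound exposure. Reporter mRNA measured by RT-PCR, 6-FAM primer extension, HpaI digestion and capillary electrophoresis; bidirectional fit versus DMSO.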

[11] = ATG_M_61_CIS: Attagene CIS-FACTORIAL HepG2 Assay for M61 Transcription Factor (Internal Marker) (AID 2282937); details: HepG2 Attagene CIS-FACTORIAL M61 internal marker reporter; actives raise or lower the signal
How it was run: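 HepG2 cells transiently transfected with cis-element-driven multiple reporter transcription units, dosed for 24 h. Reporter mRNA measured by RT-PCR, 6-FAM primer-extension labelling, HpaI digestion and capillary electrophoresis; bidirectional fit versus DMSO baseline.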

[12] = ATG_M_19_CIS: Attagene CIS-FACTORIAL HepG2 Assay for M19 Transcription Factor (Internal Marker) (AID 2282939); details: HepG2 Attagene CIS-FACTORIAL M19 internal marker reporter; actives raise or lower the signal
How it was run: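 In this multiplexed cell assay, transiently transfected HepG2 reporter units report endogenous transcription-factor activity; after 24 hours of treatment, labelled reporter cDNA fragments are quantified by capillary electrophoresis and fitted bidirectionally against DMSO.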

[13] = ATG_ERE_CIS: Attagene CIS-FACTORIAL HepG2 Assay for Estrogen Response Element (ERE) (AID 2282940); details: HepG2 ERE cis-reporter, Attagene RNA transcript; actives raise or lower the signal
How it was run: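 Measuring endogenous transcription factor output, the assay doses transfected HepG2 cells for 24 hours and quantifies reporter transcripts by fluorescent RT-PCR and capillary electrophoresis, with DMSO as baseline.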

[14] = ATG_Ets_CIS: Attagene CIS-FACTORIAL HepG2 Assay for human Erythroblast Transformation Specific (ETS) (AID 2282941); details: HepG2 ETS cis-reporter transcription, actives raise or lower the signal
How it was run: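 Human HepG2 hepatoma cells were transiently transfected with promoter-driven reporter constructs and treated for 24 hours. Reporter transcripts were quantified by RT-PCR with fluorescent primer extension; bidirectional curve fitting used DMSO as reference.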

[15] = biological target: Hepatocyte nuclear factor 3-beta (Homo sapiens) (UniProt Q9Y261); test: ATG_FoxA2_CIS: Attagene CIS-FACTORIAL HepG2 Assay for human Forkhead box A2 (FOXA2) (AID 2282942); details: HepG2 cis-reporter transcription factor activity, 24 h; actives raise or lower the signal
Sequence of Hepatocyte nuclear factor 3-beta (Homo sapiens) (Q9Y261 whole entry, looked up): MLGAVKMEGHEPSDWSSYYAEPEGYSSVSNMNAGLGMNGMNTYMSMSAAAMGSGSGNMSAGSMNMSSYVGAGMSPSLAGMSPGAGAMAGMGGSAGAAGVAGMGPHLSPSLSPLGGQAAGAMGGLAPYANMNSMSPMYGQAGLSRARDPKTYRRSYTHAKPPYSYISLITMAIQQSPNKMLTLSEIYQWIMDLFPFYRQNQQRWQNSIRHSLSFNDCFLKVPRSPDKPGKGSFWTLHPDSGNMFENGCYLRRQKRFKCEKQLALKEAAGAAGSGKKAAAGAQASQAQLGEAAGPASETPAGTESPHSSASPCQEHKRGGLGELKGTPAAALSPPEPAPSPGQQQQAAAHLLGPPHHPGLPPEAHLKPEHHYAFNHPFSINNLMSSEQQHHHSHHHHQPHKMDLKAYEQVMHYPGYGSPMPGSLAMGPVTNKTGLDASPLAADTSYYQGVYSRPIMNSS
How it was run: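 HepG2 cells transiently transfected with multiple cis-regulated reporter transcription units, dosed for 24 h. Reporter mRNA measured by RT-PCR, 6-FAM labelling, HpaI digestion and capillary electrophoresis; bidirectional fitting against DMSO baseline.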

[16] = ATG_FoxO_CIS: Attagene CIS-FACTORIAL HepG2 Assay for human Forkhead box O (FoxO) (AID 2282943); details: HepG2 Attagene cis-reporter, FoxO element, mRNA; actives raise or lower the signal
How it was run: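 HepG2 cells transiently transfected with cis-promoter-driven multiple reporter transcription units; 24 h after chemical dosing, reporter mRNA quantified by RT-PCR, fluorescent primer extension, HpaI digestion and capillary electrophoresis. Bidirectional fitting versus DMSO baseline.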

[17] = ATG_GATA_CIS: Attagene CIS-FACTORIAL HepG2 Assay for human GATA Binding Protein (AID 2282944); details: HepG2 GATA cis-element reporter, Attagene multiplex mRNA; actives raise or lower the signal
How it was run: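 Measures endogenous transcription factor-driven reporter mRNA in HepG2 cells transiently carrying cis-regulated constructs. 24 h dosing; RNA via oligo(dT) reverse transcription, PCR, HpaI digestion, capillary electrophoresis; fitted relative to DMSO.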

[18] = ATG_AP_2_CIS: Attagene CIS-FACTORIAL HepG2 Assay for human Activator Protein 2 (AP-2) (AID 2282932); details: HepG2 AP-2 cis-reporter, Attagene transcription factor profiling; actives raise or lower the signal
How it was run: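 HepG2 cells were transiently transfected with multiple cis-promoter reporter transcription units and dosed for 24 h. Reporter mRNA was measured by RT-PCR with capillary electrophoresis fluorescence; bidirectional fits relative to DMSO baseline.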

[19] = biological target: Retinoic acid receptor alpha (Homo sapiens) (UniProt P10276); test: ATG_DR5_RAR_CIS: Attagene CIS-FACTORIAL HepG2 Assay for human Retinoic Acid Receptor Alpha (RARE), DR5 submotif (AID 2282934); details: HepG2 Attagene cis-factorial RARE DR5 reporter, mRNA; actives raise or lower the signal
Sequence of Retinoic acid receptor alpha (Homo sapiens) (P10276 whole entry, looked up): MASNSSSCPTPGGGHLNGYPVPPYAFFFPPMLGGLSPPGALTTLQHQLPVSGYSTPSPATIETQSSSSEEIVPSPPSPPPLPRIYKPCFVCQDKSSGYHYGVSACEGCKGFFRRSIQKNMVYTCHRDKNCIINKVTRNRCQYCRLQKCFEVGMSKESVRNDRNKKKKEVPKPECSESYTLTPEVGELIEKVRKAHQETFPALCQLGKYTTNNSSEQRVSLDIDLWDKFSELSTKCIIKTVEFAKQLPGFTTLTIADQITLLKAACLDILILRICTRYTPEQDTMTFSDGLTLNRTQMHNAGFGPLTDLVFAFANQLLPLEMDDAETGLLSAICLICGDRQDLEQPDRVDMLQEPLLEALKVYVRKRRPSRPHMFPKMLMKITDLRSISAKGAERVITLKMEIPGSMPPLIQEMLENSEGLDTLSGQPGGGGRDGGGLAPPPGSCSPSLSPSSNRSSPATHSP
How it was run: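 HepG2 cells transiently transfected with multiplexed reporter units under cis (DR5 RARE) promoters, so endogenous transcription factor activity is measured. After 24 h compound exposure, reporter mRNA is quantified by RT-PCR with fluorescent labelling and capillary electrophoresis; bidirectional fitting versus DMSO.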

[20] = ATG_EGR_CIS: Attagene CIS-FACTORIAL HepG2 Assay for human Early Growth Response 1 (EGR1) (AID 2282938); details: HepG2 Attagene CIS-FACTORIAL EGR reporter mRNA; actives raise or lower the signal
How it was run: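 HepG2 cells transiently transfected with cis-promoter-driven multiplexed reporter transcription units; reporter mRNA measured 24 h after compound dosing by RT-PCR, 6-FAM primer extension, HpaI digestion and capillary electrophoresis. Bidirectional fit versus DMSO baseline.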

Measured: AC50

O=C(Cl)C(F)(F)C(F)(F)C(F)(F)C(F)(F)C(F)(F)C(F)(F)F
active: [7] 159 µM
not listed: [18] | [19] | [20]
inactive: all other assays above

C#CC(O)CCC (stereo not drawn)
not listed: [8]
inactive: all other assays above

NC(=O)C(F)(F)C(F)(F)C(F)(F)C(F)F
not listed: [18] | [19]
inactive: all other assays above

O=C(O)CCC(F)(F)C(F)(F)C(F)(F)F
not listed: [18]
inactive: all other assays above

O=C(O)C(F)(F)C(F)(F)C(F)(F)OC(F)(F)F
not listed: [19] | [20]
inactive: all other assays above

O=C(O)C(F)(F)C(F)(F)C(F)(F)C(=O)O
not listed: [8]
inactive: all other assays above

CC(C)CCCC(C)CCO (stereo not drawn)
not listed: [8] | [15]
inactive: all other assays above
